Reference: publication PMC4336329 (PLoS ONE, 2015)
Hit rate of the full screen: of about 310,000 compounds, about 14,000 (4.5%) showed an effect of 50% or more. Effects have a minus sign here. This is one part of a sample in which strong results are shown more often than they occur.

These molecules were tested against human ether-à-go-go-related gene (hERG) potassium channel (human, UniProt Q12809) (assay: primary screen, population patch clamp on CHO cells stably expressing hERG; higher = less effect of the substance).
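Note: peak tail current of the secondary pulse compared with the same well before compound.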

Chain of human ether-à-go-go-related gene (hERG) potassium channel (Q12809 whole entry, looked up): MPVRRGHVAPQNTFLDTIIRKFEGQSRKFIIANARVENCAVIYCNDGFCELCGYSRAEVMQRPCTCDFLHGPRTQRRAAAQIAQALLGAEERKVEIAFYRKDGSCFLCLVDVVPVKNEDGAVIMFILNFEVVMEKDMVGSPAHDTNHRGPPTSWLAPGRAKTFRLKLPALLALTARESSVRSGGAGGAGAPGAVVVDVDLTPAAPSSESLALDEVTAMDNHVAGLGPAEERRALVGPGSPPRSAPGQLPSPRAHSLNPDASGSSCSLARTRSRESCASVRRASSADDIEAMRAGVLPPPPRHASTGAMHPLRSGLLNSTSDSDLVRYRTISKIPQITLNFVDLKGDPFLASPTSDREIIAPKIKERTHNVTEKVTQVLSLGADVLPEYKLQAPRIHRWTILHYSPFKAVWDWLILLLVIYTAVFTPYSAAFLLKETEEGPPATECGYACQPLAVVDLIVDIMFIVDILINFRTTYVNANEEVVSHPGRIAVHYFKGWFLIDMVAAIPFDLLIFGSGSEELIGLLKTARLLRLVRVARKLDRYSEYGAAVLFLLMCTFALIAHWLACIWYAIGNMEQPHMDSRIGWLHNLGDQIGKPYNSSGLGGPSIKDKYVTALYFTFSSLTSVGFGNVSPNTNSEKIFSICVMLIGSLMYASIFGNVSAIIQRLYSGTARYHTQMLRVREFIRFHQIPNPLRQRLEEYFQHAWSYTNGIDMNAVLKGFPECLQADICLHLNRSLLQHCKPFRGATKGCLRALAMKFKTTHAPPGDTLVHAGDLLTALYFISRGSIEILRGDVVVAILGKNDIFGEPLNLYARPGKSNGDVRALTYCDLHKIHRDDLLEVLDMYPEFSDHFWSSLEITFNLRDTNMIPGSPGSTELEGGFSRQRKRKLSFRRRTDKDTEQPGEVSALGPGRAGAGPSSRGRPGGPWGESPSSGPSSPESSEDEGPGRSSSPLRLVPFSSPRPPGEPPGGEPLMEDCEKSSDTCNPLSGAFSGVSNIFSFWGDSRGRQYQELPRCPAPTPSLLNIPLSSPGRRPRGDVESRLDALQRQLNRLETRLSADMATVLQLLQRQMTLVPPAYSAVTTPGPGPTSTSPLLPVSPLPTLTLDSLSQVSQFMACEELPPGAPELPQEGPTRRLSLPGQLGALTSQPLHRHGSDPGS

| Compound | hERG current change (%, negative = inhibition) at 10uM [%] |
| --- | --- |
| COc1ccc(CCN2C(=O)N(c3ccc(OC)cc3)C(=O)C2CC(=O)Nc2ccc(OC)cc2)cc1 (stereo not drawn) | 7.46 |
| CCOC(=O)c1c(CSc2nc(C)cc(C)c2C#N)n(C)c2cc(Br)c(OC(C)=O)cc12 | 8.76 |
| O=C(Nc1ccc(F)cc1F)c1cccn(Cc2ccccc2)c1=O | 13.1 |
| CCC(NC(=O)c1ccccc1NC(=O)c1ccccc1)C(=O)OC (stereo not drawn) | 11.3 |
| O=C1CN(c2nnnn2-c2ccccc2)CCN1 | -6.89 |
| COC(=O)CCCc1nc2ccccc2s1 | 8.7 |
| Cc1onc(-c2cccc(Cl)c2Cl)c1C(=O)O/N=C(\N)c1ccc([N+](=O)[O-])o1 | -65 |
| CCCn1c(SCC(=O)N2CCN(c3ccccc3)CC2)nc2ccccc2c1=O | -56.7 |
| CCN(CC)S(=O)(=O)c1ccc(C(=O)OCC(=O)N2CCN(C(=O)c3ccco3)CC2)cc1 | -37.2 |
| Cc1ccccc1Cn1c(CN2CCN(C(=O)c3ccco3)CC2)nc2c1c(=O)n(C)c(=O)n2C | -45 |
| Cc1cccn2c(=O)c3cc(C(=O)NCc4ccco4)c(=N)n(CCOCCO)c3nc12 | -74.9 |
| CCOC(=O)CNC(=O)Cn1cnc2c(nnn2-c2cccc(OC)c2)c1=O | 17.5 |
| CC1CCOC2(O1)C(=O)Nc1ccccc12 (stereo not drawn) | 16.1 |
| O=C1CCN(CCc2ccccc2)CCN1[C@H](CSc1ccc(Br)cc1)Cc1ccccc1 | -74.6 |
| O=C(CCn1nc(-c2ccc(Cl)cc2)ccc1=O)N1CCN(c2ccccc2)CC1 | -45.9 |
| O=C(Cc1ccc(F)cc1)NCCS(=O)(=O)N1CCN(c2cccc(Cl)c2)CC1 | -16.2 |
| Cc1ccc(C2C(C(=O)c3cc4ccccc4o3)=C(O)C(=O)N2c2cc(C)on2)cc1 (stereo not drawn) | 19.3 |
| CN1CCC(O)(c2ccccc2)C(C(=O)c2ccccc2)C1 (stereo not drawn) | -2.34 |
| O=C(CCCCCn1c(=S)[nH]c2ccc(N3CCOCC3)cc2c1=O)NCc1ccccc1 | 12 |
| CCCCN(CC)C(=O)C1CCC(CNS(=O)(=O)c2cccc3nsnc23)CC1 (stereo not drawn) | -23.7 |
| CCN1CCN(CCOCCOc2ccccc2-c2ccccc2)CC1.O=C(O)C(=O)O | -35.6 |
| COc1ccc(N2C(=O)CC(N3CCN(c4nc5ccccc5s4)CC3)C2=O)cc1 (stereo not drawn) | -30.9 |

| Compound | hERG current change (%, negative = inhibition) at 10uM [%] |
| --- | --- |
| Br.Cc1ccc(C(=O)C(c2ccccc2)N2Cc3ccccc3C2=N)cc1 (stereo not drawn) | -60.3 |
| COc1ccccc1C(=O)NNc1ncc(C)s1.Cl | -0.745 |
| Cc1ccc(CNC(=O)C(c2ccccc2)c2ccccc2)cc1 | -64 |
| C/C(Cn1cnc([N+](=O)[O-])n1)=N/NC(=O)COc1c(Cl)cc(Cl)cc1Cl | -31.4 |
| CN(C)S(=O)(=O)c1cccc(NC(=O)COC(=O)CNC(=O)c2cccc([N+](=O)[O-])c2)c1 | -39.6 |
| COc1cc(Cl)c(C)cc1NC(=O)c1ccccc1NC(=O)CN1CCOCC1 | -58.7 |
| OCC1(CCc2ccccc2)CCN(Cc2cc(F)ccc2-n2cccn2)CC1 | -78.1 |
| C=CCn1c(SCc2cccnc2)nnc1-c1ccncc1 | -1.49 |
| Cc1csc(NC(=O)CCc2c(C)nc3cc(-c4cccc(F)c4)nn3c2C)n1 | -17.3 |
| CCOc1cc(CNC2CCCC2)cc(Cl)c1OCc1ccccc1.Cl | -10.3 |
| Cc1cc(Nc2ccc(Br)cc2)nc(-c2ccccc2O)n1 | 19.9 |
| CC(=O)NC1=NN(C(C)=O)C(C)(c2ccco2)S1 (stereo not drawn) | 14.6 |
| CCCC1=NN(c2ccc([N+](=O)[O-])cc2)C(=O)/C1=C\N(C)C | -7.95 |
| CCn1c(=O)c(C(=O)NCCCc2ccccc2)c(O)c2ccccc21 | 8.18 |
| N#Cc1c(NC(=O)COC(=O)c2ccc(S(=O)(=O)N3CCCC3)cc2)sc2c1CCCCC2 | 6.38 |
| N#Cc1ccccc1CSCCNC(=O)Cc1c(F)cccc1Cl | 15.8 |
| CN(c1ccccc1)S(=O)(=O)c1cccc(NC(=O)c2ccc(=O)[nH]c2)c1 | -11.7 |
| Cc1ccc2nc(-c3cccnc3)c(NC3CCCC3)n2c1 | -19.7 |
| COc1ccc(C2CC(=O)C=C(NCC3CCCO3)C2)cc1 (stereo not drawn) | -9.1 |
| Cc1cccc(NC(=O)CN2CCN(C(=O)c3cnn(Cc4ccccc4)c3)CC2)c1C | -87.2 |
| COc1cc(OC)cc(C(=O)NC2CCSC2=O)c1 (stereo not drawn) | -5.55 |
| O=C(Nc1cccc(-c2cccc(Cl)c2)c1)C1CCN(C2CCC2)CC1 | -73.7 |

| Compound | hERG current change (%, negative = inhibition) at 10uM [%] |
| --- | --- |
| CC(=O)c1ccc(NC(=O)/C(=C\c2cccs2)NC(=O)c2ccco2)cc1 | 17.9 |
| COc1ccc(CN(C)CC(O)COC(c2ccccc2)c2ccccc2)c(OC)c1OC (stereo not drawn) | -76.7 |
| c1ccc(-c2nc(N3CCCC3)nc3ccccc23)cc1 | 8.87 |
| CC(=O)Nc1ccc(Nc2c3ccccc3nc3ccccc23)cc1 | -55.7 |
| Cc1ccc(CCSCC(=O)O)cn1 | 18.9 |
| Cc1nn2c3ccccc3n(CC(=O)c3cccs3)c2nc1=O | 1.78 |
| CCn1c(SCC(=O)N2CCOCC2)nc2sc3c(c2c1=O)CCCC3 | -5.19 |
| CN1C(=O)C(CC(=O)Nc2ccccc2F)N(NC(=O)c2ccc(Br)cc2)C1=S (stereo not drawn) | 6.5 |
| CCCCNC(=O)NS(=O)(=O)c1ccc(NC(=O)CCC(=O)c2cccs2)cc1 | 23.1 |
| Cc1cc(C)c(OCCN2CCCC2)c(Cl)c1 | -42.1 |
| Cc1cc2cc(CCNC(=O)C(C)C)c(=O)[nH]c2cc1C | 2.03 |
| CCOC(=O)C1(CC2CC2)CCN(Cc2ccc(OC)cc2F)CC1 | -73.5 |
| O=C(CN1CCN(C(=O)c2cccs2)CC1)Nc1ccc(Br)cc1 | -71.8 |
| COC(=O)c1cccc(S(=O)(=O)N2CCC(C)CC2)c1 | -4.23 |
| Cc1ccc(NC(=S)N(CCN2CCOCC2)Cc2cc3cc4c(cc3[nH]c2=O)OCCO4)cc1 | -14.3 |
| O=C(NCCNC(=O)c1ccccn1)c1cccc(F)c1 | 23.7 |
| Cc1ccccc1-n1ncc2c1CC(C)(C)CC2NC(=O)CCN1Cc2ccccc2C1=O (stereo not drawn) | -3.54 |
| CCOc1ccc(C(=O)C[n+]2ccc(C(=O)NCCO)cc2)cc1.[Br-] | 18.3 |
| O=C(Nc1ccc(-c2nnc3n2CCCCC3)cc1)c1cc2ccccc2o1 | -71.8 |
| O=c1[nH]c(CN2CCOCC2)nc2ccccc12 | 0.449 |
| Cc1nnc(SCC(=O)NNC(=O)CC#N)[nH]c1=O | -7.01 |
| COc1ccc(-c2nnc3sc(-c4ccco4)nn23)cc1OC | 3.81 |

| Compound | hERG current change (%, negative = inhibition) at 10uM [%] |
| --- | --- |
| COc1ccccc1CNC(=O)C1COc2ccccc2O1 (stereo not drawn) | -15.1 |
| COc1cc(C(=O)Nc2nccs2)cc(OC)c1OC | 3.55 |
| Cc1cc(C)c2c(CN3CCN(Cc4ccc5c(c4)OCO5)CC3)cc(=O)oc2c1 | -75.4 |
| O=C(N/N=C/c1ccc(O)c(O)c1)NC12CC3CC(CC(C3)C1)C2 | -11.8 |
| CSc1ncc(CN2CCc3c([nH]c4ccccc34)C2c2cccc(C)n2)cn1 (stereo not drawn) | -13.8 |
| CCCCN(C)C(=O)C1CCN(C/C(C)=C/c2ccccc2)CC1.O=C(O)C(=O)O | -73.4 |
| O=C(C[n+]1cc(-c2ccc(Cl)cc2)n2c1CCC2)Nc1nc(-c2ccc(F)cc2)cs1.[Cl-] | -48.4 |
| CCOc1nc(Nc2ccccc2)nc(OCC)n1 | -21.7 |
| COc1cccc(C(=O)N2CCC(C(=O)NCc3ccco3)CC2)c1 | -14.9 |
| COc1ccc(C2SCC(=O)N2CC23CC4CC(CC(C4)C2)C3)cc1 (stereo not drawn) | 3.15 |
| COCOc1cc(O)c(C(=O)/C=C/c2ccccc2)c(OCOC)c1 | 4.67 |
| CC1CCN(CCCNC(=O)CCCNC(=O)Cn2cnc3sc4c(c3c2=O)CCCC4)CC1 | 12.3 |
| COCCN(C(=S)Nc1cccc(C)c1)C(C)c1cccnc1 (stereo not drawn) | -4.61 |
| CCN(Cc1ccncc1)C(=O)c1cc(COc2ccc(F)cc2F)on1 | -36 |
| CCC(=O)c1ccc(OCC(O)Cn2nc(C)c(C(C)=O)c2C)cc1 (stereo not drawn) | -36.7 |
| O=C(Cn1nc(Cl)nc1Cl)c1ccc([N+](=O)[O-])cc1 | 1.69 |
| Nn1c(SCc2ccccc2)nnc1C1CCCCC1 | 7.68 |
| CCOC(=O)c1ccc(NC(=O)CCCN2C(=O)NC3(CCCC3)C2=O)cc1 | -3.62 |
| Cn1c(=O)c2c(nc(SCC(=O)c3cccs3)n2Cc2ccc(F)cc2)n(C)c1=O | -13.2 |
| O=C(O)CCC(=O)N1CCN(c2ccc(C(=O)c3ccc(F)cc3)cc2)CC1 | 0.927 |
| COC(=O)C(NC(C)=O)(Nc1nc2c(s1)CCCC2)C(F)(F)F (stereo not drawn) | -4.29 |
